Assay results: PubChem BioAssay AID1159580 (chemical genetic matrix, 2015)
Among all 5,500 compounds or so, about 2,000 (36%) were called active. Another 18% or so got no clear call; they are omitted. Cut-off read from the data, not from the text of the source: active = normalized growth mostly below about 0.91 (no sharp cut-off); inconclusive = no clear call, values can overlap the other calls; inactive = mostly above about 0.92. The list shows a part of the results.

Assay: chemical genetic growth profiling, strain panel (AID 1159580);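 note: tested at 20 µM; growth read once vehicle control cultures reached saturation at 30 °C; 1 = growth at the plate median or of vehicle wells; lower values mean less growth of the strain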
Settings: S. cerevisiae deletion strains, growth OD

Measured: normalized growth

O=[N+]([O-])c1cccc2c(Br)[nH]nc12
inactive: locus YAL021C, strain ccr4, hits give low values 0.955 | locus YAL026C, strain drs2, hits give low values 0.993 | locus YAL030W, strain snc1, hits give low values 0.984 | locus YBL061C, strain skt5, hits give low values 0.982 | locus YBR009C, strain hhf1, hits give low values 1.01 | locus YBR023C, strain chs3, hits give low values 0.992 | locus YBR171W, strain sec66, hits give low values 0.972 | locus YBR231C, strain swc5, hits give low values 0.997 | locus YBR279W, strain paf1, hits give low values 0.992 | locus YCL011C, strain gbp2, hits give low values 0.976 | locus YCL016C, strain dcc1, hits give low values 0.996 | locus YCL061C, strain MRC1, hits give low values 0.983 | locus YCL069W, strain vba3, hits give low values 0.972 | locus YCR088W, strain abp1, hits give low values 0.986 | locus YDL005C, strain med2, hits give low values 0.977 | locus YDL040C, strain nat1, hits give low values 0.99 | locus YDR001C, strain nth1, hits give low values 0.984 | locus YDR069C, strain doa4, hits give low values 0.965 | locus YDR137W, strain rgp1, hits give low values 0.942 | locus YDR150W, strain NUM1, hits give low values 0.961 | locus YDR159W, strain sac3, hits give low values 1.07 | locus YDR195W, strain ref2 1.09 | locus YDR297W, strain sur2, hits give low values 0.977 | locus YDR334W, strain swr1, hits give low values 0.956 | locus YDR335W, strain msn5, hits give low values 0.975 | locus YDR392W, strain spt3, hits give low values 0.852 | locus YEL003W, strain gim4, hits give low values 0.978 | locus YEL037C, strain rad23, hits give low values 0.99 | locus YEL061C, strain CIN8 (second series), hits give low values 0.987 | locus YER002W, strain NOP16, hits give low values 0.975 | locus YER015W, strain faa2, hits give low values 0.973 | locus YER016W, strain bim1, hits give low values 0.998 | locus YER111C, strain swi4, hits give low values 0.998 | locus YER155C, strain BEM2 (second series), hits give low values 0.948 | locus YFR010W, strain ubp6, hits give low values 0.972 | locus YGL167C, strain pmr1, hits give low values 0.99 | locus YGL173C, strain kem1, hits give low values 0.983 | locus YGL227W, strain vid30, hits give low values 0.993 | locus YGL240W, strain doc1, hits give low values 0.996 | locus YGL253W, strain hxk2, hits give low values 0.988 | locus YHR013C, strain ard1, hits give low values 1.03 | locus YHR027C, strain rpn1, hits give low values 0.974 | locus YHR030C, strain SLT2, hits give low values 0.933 | locus YHR079C, strain IRE1, hits give low values 0.937 | locus YHR142W, strain chs7, hits give low values 0.901 | locus YJL092W, strain hpr5, hits give low values 0.969 | locus YJL095W, strain BCK1 (second series), hits give low values 0.977 | locus YJL095W, strain BCK1, hits give low values 0.911 | locus YJL115W, strain asf1, hits give low values 0.985 | locus YJL129C, strain trk1, hits give low values 0.988 | locus YJL154C, strain vps35, hits give low values 0.983 | locus YJL164C, strain tpk1, hits give low values 0.932 | locus YJL166W, strain qcr8, hits give low values 0.952 | locus YJL187C, strain SWE1, hits give low values 0.98 | locus YJR066W, strain TOR1, hits give low values 0.882 | locus YKL160W, strain elf1, hits give low values 0.916 | locus YKR026C, strain gcn3, hits give low values 0.988 | locus YKR091W, strain srl3, hits give low values 0.976 | locus YLL001W, strain dnm1, hits give low values 0.977 | locus YLL026W, hits give low values 0.98 | locus YLL041C, strain sdh2, hits give low values 0.976 | locus YLR027C, strain aat2, hits give low values 0.972 | locus YLR113W, strain HOG1, hits give low values 1.04 | locus YLR221C, strain rsa3, hits give low values 0.937 | locus YLR258W, strain gsy2, hits give low values 0.994 | locus YLR262C, strain YPT6 (second series), hits give low values 0.986 | locus YLR320W, strain mms22, hits give low values 0.99 | locus YLR342W, strain FKS1, hits give low values 0.987 | locus YLR357W, strain rsc2, hits give low values 1.02 | locus YLR370C, strain arc18, hits give low values 0.986 | locus YLR384C, strain iki3, hits give low values 0.987 | locus YML120C, strain ndi1, hits give low values 0.94 | locus YMR058W, strain fet3, hits give low values 0.942 | locus YMR125W, strain sto1, hits give low values 1.01 | locus YMR129W, hits give low values 0.99 | locus YMR205C, strain PFK2, hits give low values 1.05 | locus YMR231W, strain pep5, hits give low values 0.994 | locus YNL071W, strain lat1, hits give low values 0.982 | locus YNL175C, strain NOP13, hits give low values 0.972 | locus YNL183C, strain NPR1, hits give low values 0.873 | locus YNL197C, strain WHI3, hits give low values 1.01 | locus YNL209W, strain ssb2, hits give low values 0.973 | locus YNL224C, strain SQS1, hits give low values 0.982 | locus YNL322C, strain KRE1 (second series), hits give low values 0.994 | locus YNR049C, strain mso1, hits give low values 0.977 | locus YOR001W, strain rrp6, hits give low values 0.928 | locus YOR070C, strain gyp1, hits give low values 0.984 | locus YOR080W, strain dia2, hits give low values 0.987 | locus YOR083W, strain WHI5 (second series), hits give low values 0.991 | locus YOR231W, strain MKK1, hits give low values 0.929 | locus YOR265W, strain rbl2, hits give low values 0.982 | locus YOR270C, strain vph1, hits give low values 0.804 | locus YOR290C, strain snf2, hits give low values 0.919 | locus YPL106C, strain sse1, hits give low values 0.979 | locus YPL240C, strain hsp82, hits give low values 0.979 | locus YPL256C, strain CLN2, hits give low values 0.97
active: locus YNL248C, strain rpa49, hits give low values 0.871 | locus YOR083W, strain WHI5, hits give low values 0.881 | locus YOR106W, strain vam3, hits give low values 0.863 | locus YPL051W, strain arl3, hits give low values 0.899 | locus YPL078C, strain atp4, hits give low values 0.874
